The results in this text go back to the supplement of paper PMC12350171.

Holding throughout (assay): growth AUC normalised to DMSO control (median) (fraction of control); higher = less growth inhibition, active = hit call of the paper
Common to all, as to settings: 20 µM

In one experiment the test system is P. vulgatus RND KO. In short, it runs like this:
(§1)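 Anaerobic growth was tracked hourly at OD578 for 24 h in 96-well plates of mGAM seeded at OD578 0.01 with each approved-drug library compound at 20 μM and 1% DMSO. Strains had first been passaged twice overnight without oxygen. Three biological replicates were run. The reported median is the area under the curve, calculated by the trapezoidal rule on curves truncated at entry into stationary phase and normalised to vehicle wells on the same plate.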

In a further experiment the test system is P. vulgatus WT. In short, it runs like this: as §1
Experiment [1] relates to S. enterica typhimurium WT. In short, it runs like this: as §1
Experiment [2] relates to S. enterica typhimurium tolC KO. In short, it runs like this:
as §1

Structures are written as SMILES. Where a name gives a salt, the structure may show the parent alone. Unmarked numbers belong to inactive results.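 How the source made its calls: active = normalised median growth AUC below 0.1 of DMSO control; inactive = AUC 0.1 or higher.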
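Further: active when median AUC fell below 0.1.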

In the case of `COc1ccc(C2C(=O)c3ccccc3C2=O)cc1` [Anisindione], the “growth AUC normalised to DMSO control” value with P. vulgatus RND KO is 1; in the experiment with P. vulgatus WT, 1; in experiment [1], 0.973; in experiment [2] it was 0.749.
Turning to `CCCCc1ncc(/C=C(\Cc2cccs2)C(=O)O)n1Cc1ccc(C(=O)O)cc1` [Eprosartan mesylate], the “growth AUC normalised to DMSO control” value is 1.02 in the experiment with P. vulgatus RND KO, 1.02 in the experiment with P. vulgatus WT, 1.01 in experiment [1] and 1 in experiment [2].
For `COc1cc2c(cc1OC)C(=O)C(CC1CCN(Cc3ccccc3)CC1)C2` (stereo not given) [Donepezil hydrochloride], the “growth AUC normalised to DMSO control” value was 0.997 in the experiment on P. vulgatus RND KO, 1.01 in the experiment with P. vulgatus WT, 0.997 in experiment [1] and 0.981 in experiment [2].
Take `O=C(O)c1cc(=O)[nH]c(=O)[nH]1` [Orotic acid]: the “growth AUC normalised to DMSO control” value in the experiment with P. vulgatus RND KO was 0.976; in the experiment with P. vulgatus WT it was 0.993; in experiment [1], 1; in experiment [2] it was 1.01.
Taken in the same sequence, the figures for `CCCC(CCC)C(=O)O[C@H]1C[C@H]2CC[C@@H](C1)[N+]2(C)C` [Anisotropine Methylbromide] were 1.09, 1.12, 0.997 and 0.994.
`CCOC(=O)[C@H](CCc1ccccc1)N[C@@H](C)C(=O)N1[C@H](C(=O)O)C[C@H]2CCCC[C@@H]21` [Trandolapril]: the “growth AUC normalised to DMSO control” value with P. vulgatus RND KO is 0.986; in the experiment on P. vulgatus WT it was 0.992; in experiment [1] it was 1.01; in experiment [2], 0.998.
Taken in the same sequence, the figures for `CCCCC1=NC2(CCCC2)C(=O)N1Cc1ccc(-c2ccccc2-c2nnn[nH]2)cc1` [Irbesartan] were 0.985, 1, 1.01 and 0.987.
For `CCOC(=O)[C@H](CCc1ccccc1)N[C@H]1CS[C@H](c2cccs2)CN(CC(=O)O)C1=O` [Temocapril hydrochloride], in that order: 1.02, 1.03, 1 and 1.
Taken in the same sequence, the figures for `CCc1oc2ccccc2c1C(=O)c1cc(I)c(O)c(I)c1` [Benziodarone] were 0.647, 0.606, 0.999 and 0.815.
On to `C[C@H](CCc1ccccc1)NC[C@H](O)c1ccc(O)c(C(N)=O)c1` [Dilevalol], for which the “growth AUC normalised to DMSO control” value in the experiment on P. vulgatus RND KO is 1.02; in the experiment on P. vulgatus WT, 1.05; in experiment [1], 0.996; in experiment [2], 1.01.
With `O=[N+]([O-])c1ccc(O)c2ncccc12` [Nitroxoline], the “growth AUC normalised to DMSO control” value in the experiment with P. vulgatus RND KO is 0.0544 (active); in the experiment on P. vulgatus WT, 0.0282 (active); in experiment [1] it was 0.237; in experiment [2], 0.169.
For `Cc1ccsc1C(=CCCN1CCC[C@@H](C(=O)O)C1)c1sccc1C` [Tiagabine hydrochloride], in that order: 0.999, 0.984, 1 and 1.
For `N[C@@H](Cc1c[nH]c2ccccc12)C(=O)O` [L-Tryptophan], in that order: 1, 1.03, 0.994 and 0.989.
For `Cc1c(C(=O)NN2CCCCC2)nn(-c2ccc(Cl)cc2Cl)c1-c1ccc(Cl)cc1` [Rimonabant], in that order: 1.05, 1.07, 1 and 1.
As to `Cc1ccc(S(=O)(=O)NCl)cc1` [Chloramine-T hydrate], the “growth AUC normalised to DMSO control” value with P. vulgatus RND KO is 1; in the experiment on P. vulgatus WT, 0.997; in experiment [1], 0.996; in experiment [2], 1.
In the case of `CCOc1ccc(NC(=O)CC(C)O)cc1` (stereo not given) [Bucetin], the “growth AUC normalised to DMSO control” value in the experiment with P. vulgatus RND KO was 0.981; in the experiment with P. vulgatus WT it was 0.981; in experiment [1], 1; in experiment [2], 0.992.
On to `C[C@@H]1C[C@H]2[C@@H]3C[C@H](F)C4=CC(=O)C=C[C@]4(C)[C@@]3(F)[C@@H](O)C[C@]2(C)[C@@]1(O)C(=O)COC(=O)C(C)(C)C` [Flumethasone pivalate], for which the “growth AUC normalised to DMSO control” value is 0.995 in the experiment on P. vulgatus RND KO, 1 in the experiment on P. vulgatus WT, 0.999 in experiment [1] and 1 in experiment [2].
On to `Cc1cc(NS(=O)(=O)c2ccc(N)cc2)nc(C)n1` [Sulfisomidine], for which the “growth AUC normalised to DMSO control” value in the experiment on P. vulgatus RND KO is 1.03; in the experiment on P. vulgatus WT it was 1.03; in experiment [1], 1; in experiment [2], 0.995.
With `COc1cc2c(cc1OC)CC(=O)N(CCCN(C)C[C@H]1Cc3cc(OC)c(OC)cc31)CC2` [Ivabradine hydrochloride], the “growth AUC normalised to DMSO control” value is 1 in the experiment with P. vulgatus RND KO, 0.997 with P. vulgatus WT, 1.01 in experiment [1] and 0.965 in experiment [2].
As to `Nc1nc2[nH]cc(CCc3ccc(C(=O)N[C@@H](CCC(=O)O)C(=O)O)cc3)c2c(=O)[nH]1` [Pemetrexed disodium], the “growth AUC normalised to DMSO control” value in the experiment with P. vulgatus RND KO was 1.07; in the experiment on P. vulgatus WT it was 1.04; in experiment [1], 1.01; in experiment [2], 0.999.
For the compound `COc1cccc(OC)c1C(=O)N[C@@H]1C(=O)N2[C@@H]1SC(C)(C)[C@@H]2C(=O)O` [Methicillin sodium], the “growth AUC normalised to DMSO control” value is 0.708 in the experiment on P. vulgatus WT, 0.99 in experiment [1] and 0.482 in experiment [2].
As to `Cn1c([N+](=O)[O-])cnc1COC(N)=O` [Ronidazole], the “growth AUC normalised to DMSO control” value with P. vulgatus RND KO is 0.0102 (active); in the experiment on P. vulgatus WT, 0.00777 (active); in experiment [1] it was 0.999; in experiment [2], 0.923.
`Cc1ccc(O)c([C@H](CCN(C(C)C)C(C)C)c2ccccc2)c1` [Tolterodine tartrate]: the “growth AUC normalised to DMSO control” value with P. vulgatus RND KO is 1.01; with P. vulgatus WT it was 1.01; in experiment [1], 1; in experiment [2], 0.971.
Regarding `CN1c2cc(O)c(N=NC(N)=O)cc2CC1S(=O)(=O)O` (stereo not given) [Carbazochrome sodium sulfonate], the “growth AUC normalised to DMSO control” value with P. vulgatus RND KO was 1.01; with P. vulgatus WT, 1; in experiment [1] it was 1; in experiment [2], 0.993.
Consider `COc1ccc(C(=O)CC(=O)c2ccc(C(C)(C)C)cc2)cc1` [Avobenzone], for which the “growth AUC normalised to DMSO control” value is 0.939 in the experiment with P. vulgatus RND KO, 0.911 with P. vulgatus WT, 0.992 in experiment [1] and 0.976 in experiment [2].
`NC(=O)c1cc[n+](CC2=C(C(=O)O)N3C(=O)[C@@H](NC(=O)C(c4ccccc4)S(=O)(=O)[O-])[C@H]3SC2)cc1` (stereo not given in full) [Cefsulodin Sodium Salt Hydrate]: the “growth AUC normalised to DMSO control” value in experiment [1] is 0.995; in experiment [2] it was 0.986.
For `CC#CCn1c(N2CCC[C@@H](N)C2)nc2c1c(=O)n(Cc1nc(C)c3ccccc3n1)c(=O)n2C` [Linagliptin], the “growth AUC normalised to DMSO control” value with P. vulgatus RND KO is 0.987; in the experiment on P. vulgatus WT, 1.02; in experiment [1], 1; in experiment [2], 0.98.
For `Cc1cc2nc3c(=O)[nH]c(=O)nc-3n(C[C@H](O)[C@H](O)[C@H](O)CO)c2cc1C` [Riboflavine], in that order: 1.11, 1.07, 1 and 0.991.
As to `CN(C)CCCN1c2ccccc2[S+]([O-])c2ccc(Cl)cc21` (stereo not given) [Chlorpromazine Sulfoxide], the “growth AUC normalised to DMSO control” value is 1.07 in the experiment with P. vulgatus RND KO, 1.03 in the experiment with P. vulgatus WT, 0.995 in experiment [1] and 1.01 in experiment [2].
Taken in the same sequence, the figures for `COc1ccc(C[C@@H]2c3cc(OC)c(OC)cc3CC[N@+]2(C)CCC(=O)OCCCCCOC(=O)CC[N@@+]2(C)CCc3cc(OC)c(OC)cc3[C@H]2Cc2ccc(OC)c(OC)c2)cc1OC` [Cisatracurium besylate] were 1.06, 1.05, 1.02 and 0.994.
Regarding `CC(C)c1cc2c(cc1S(=O)(=O)O)[C@@]1(C)CCC[C@@](C)(C(=O)O)[C@@H]1CC2` [Ecabet sodium], the “growth AUC normalised to DMSO control” value was 1.01 in the experiment with P. vulgatus RND KO, 1.02 in the experiment with P. vulgatus WT, 1.01 in experiment [1] and 0.988 in experiment [2].
For the compound `O=C(Cn1cnnn1)N[C@@H]1C(=O)N2C(C(=O)O)=C(CSc3nncs3)CS[C@H]12` [Ceftezole], the “growth AUC normalised to DMSO control” value in the experiment with P. vulgatus RND KO was 0.00781 (active); with P. vulgatus WT, 0.00376 (active); in experiment [1], 0.0119 (active); in experiment [2] it was 0.00306 (active).
